# RGS16-Gao – RGS16-Galphao interaction regulator (human). hit rate 0.38% among 220,000. binding response (% of control), % at 10 µM. bead-based flow cytometry RGS16-Galphao binding, fluorescence; actives lie on both sides. AID 1441;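 also: Galphao activated by GDP with aluminum fluoride before binding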
# Avidin fluor – avidin bead compound fluorescence profile. hit rate 0.38% among 220,000. Avidin beads, compound fluorescence 488/530 nm, flow cytometry; stronger effect = higher value. fluorescence (KMESF) at 10 µM; in the data active = fluorescence above about 47
# RGS8-Gao – regulators of human RGS8-Galphao interaction; P09471; multiplexed bead flow cytometry, RGS8-Galphao binding; actives lie on both sides; response (percent of control binding), % at 10 µM; hit rate 0.34% among 220,000; in the data active = response below about 60% or above about 140%; inactive = in between;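 also: Galphao activated as the GDP aluminium fluoride complex binding bead-coupled RGS8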
# Target sequence (P09471 whole entry, looked up): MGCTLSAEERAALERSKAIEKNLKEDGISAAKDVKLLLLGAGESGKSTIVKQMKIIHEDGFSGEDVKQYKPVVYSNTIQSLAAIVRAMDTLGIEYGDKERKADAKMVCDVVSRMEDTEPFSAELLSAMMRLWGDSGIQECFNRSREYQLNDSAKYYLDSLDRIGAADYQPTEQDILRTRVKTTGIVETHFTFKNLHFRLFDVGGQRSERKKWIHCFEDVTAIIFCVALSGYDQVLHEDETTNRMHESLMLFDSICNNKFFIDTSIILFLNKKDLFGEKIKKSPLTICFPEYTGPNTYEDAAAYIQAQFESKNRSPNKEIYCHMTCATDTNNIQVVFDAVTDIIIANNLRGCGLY
# RGS7-Gao reg – modulates binding of RGS7 to human Galphao | Multiplexed bead flow cytometry; actives lie on both sides | P09471 | hit rate 0.35% among 220,000 | AID 1439 | binding response (% of control), % at 10 µM; in the data active = binding response below about 49% or above about 150%; inconclusive = no clear call, values can overlap the other calls; inactive = in between;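 also: fluorescent Galphao held in activated GDP-AlF4 state binding bead-coupled RGS7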
# RGS4-Gao reg – modulates binding of RGS4 to human Galphao; Multiplexed bead flow cytometry; actives lie on both sides; binding response (% of control), % at 10 µM; hit rate 0.33% among 220,000; in the data active = binding response below about 49% or above about 150%; inactive = in between;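 also: fluorescent Galphao activated with aluminum fluoride binding bead-coupled RGS4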
# GSH fluor – compound fluoresces at 488/530 nm on GSH beads | GSH beads flow cytometry, compound fluorescence 488/530 nm; stronger effect = higher value | fluorescence (KMESF) at 10 µM | hit rate 0.25% among 190,000; in the data active = fluorescence above about 89;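 also: glutathione beads carrying GST-tagged Bcl family fusion proteins plus one bare bead set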
# RGS4-Gao HTS – RGS4-Galphao interaction regulator (human); RGS4–Galpha-o binding response, % at 10 µM; hit rate 99% among 1,600; shares compounds with RGS16-Gao; multiplexed bead flow cytometry, RGS–Galpha-o binding;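 also: fluorescently labeled Galpha-o bound to GDP with aluminium fluoride binding biotinylated RGS beads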
# Biotin-avidin – biotin-avidin bead binding disruption counter-screen; streptavidin beads, fluorescein-biotin binding, flow cytometry; inhibition, % at 10 µM; 1,700 tested, under 10 active; shares compounds with RGS16-Gao;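 active = inhibition above 50%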;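 also: median green fluorescence of gated singlet beads compared with DMSO control wells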
# RGS8-Gao single – RGS8-Galphao interaction regulation, single point confirmation; hit rate 3% among 1,700; binding response (% of control), % at 10 µM; AID 1836; shares compounds with RGS16-Gao; bead-based flow cytometry RGS8-Galphao binding, fluorescence; actives lie on both sides; in the data active = binding response below about 72% or above about 130%; inactive = in between;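 also: Galphao activated as GDP AlF4 complex before binding bead RGS8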
# RGS7-Gao single – RGS7-Galphao interaction regulation, single point confirmation. shares compounds with RGS16-Gao. bead-based flow cytometry RGS7-Galphao binding; actives lie on both sides. response (percent of control binding), % at 10 µM. hit rate 7.8% among 1,700. AID 1837; in the data active = response below about 75% or above about 130%; inactive = in between;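 also: fluorescent Galphao activated with GDP and aluminum fluoride binding bead-coupled RGS7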
# RGS16-Gao conf – RGS16-Galphao interaction regulation, single point confirmation. shares compounds with RGS16-Gao. bead-based flow cytometry, RGS16-Galphao binding; actives lie on both sides. response (% of control binding), % at 10 µM. hit rate 4% among 1,700. AID 1838; in the data active = response below about 74% or above about 130%; inactive = in between;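 also: Galphao activated as the GDP aluminium fluoride complex binding bead-coupled RGS16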
# RGS4-Gao single – confirmation of regulators of human RGS4-Galphao interaction; shares compounds with RGS16-Gao; RGS4-Galphao binding, multiplexed bead flow cytometry; actives lie on both sides; binding response (% of control), % at 10 µM; hit rate 4% among 1,700; AID 1840; in the data active = binding response below about 74% or above about 130%; inactive = in between
# RGS19-Gao conf – RGS19-Galphao interaction regulation, single point confirmation. shares compounds with RGS16-Gao. bead-based flow cytometry RGS19-Galphao binding; actives lie on both sides. response (percent of control binding), % at 10 µM. hit rate 5% among 1,700. AID 1841; in the data active = response below about 50% or above about 160%; inactive = in between
# Numbers stand for hits; n = inactive; u = inconclusive; x = not tested or not shown; [ ] = remark or other dose. Most compounds without a hit are left out; they make up all but 1.2% or so of the library. Unless noted, no rule for the calls is given here.
SMILES,RGS16-Gao,Avidin fluor,RGS8-Gao,RGS7-Gao reg,RGS4-Gao reg,GSH fluor,Biotin-avidin,RGS8-Gao single,RGS7-Gao single,RGS16-Gao conf,RGS4-Gao single,RGS19-Gao conf,others
Cc1cc(OC(=O)N(C)C)n(-c2ccccc2)n1,-15,n,9.2,u,-23,x,n,n,n,n,n,n,
CCC1(CC)C(=O)N(C)C(=O)NC1=NC,204[activator],95,n,u,196[activator],x,n,n,n,n,n,n,
COc1cc(C(=O)N/N=C/C23CC[C@@H](O)CC2(O)CC[C@@H]2[C@@H]3CCC3(C)C(C4=CC(=O)OC4)CCC23O)ccc1O (some centres not stated),n,n,n,u,n,x,x,x,x,x,x,x,
CCOC(=O)c1[nH]ncc1CN1CCCC(C(=O)c2cccc(Cl)c2)C1 (configuration not stated),n,n,n,u,n,x,x,x,x,x,x,x,
CCC(=NCc1ccco1)c1c(O)n(-c2ccc(OC)cc2)c(=O)[nH]c1=O,n,n,n,n,n,n,x,x,x,x,x,x,
Cc1nn(Cc2ccc(Cl)cc2Cl)c(Cl)c1C(=O)NC1CCCc2ccccc21 (configuration not stated),n,n,n,n,n,n,x,x,x,x,x,x,
CCn1c(O)c(/C=N/N2CCOCC2)c(=O)n(CC)c1=S,14,n,n,n,n,n,x,x,x,x,x,x,RGS4-Gao HTS=93
C=CCN1CC[C@]23c4c5ccc(O)c4O[C@H]2C(=O)CC[C@@]3(O)[C@H]1C5,n,n,57,34,48,n,n,n,n,n,n,n,
CCN1CCN(C(=O)COc2ccc(S(=O)(=O)N(C)Cc3ccccc3)cc2)CC1,24,n,n,n,n,n,n,n,n,n,n,n,RGS4-Gao HTS=82
